This is a sample that favours compounds with a hit; in the whole collection about 9.4% have one here.
NPC1 prom act: qHTS Assay for NPC1 Promoter Activators; Huh7 NPC1 promoter luciferase reporter, 24 h; Potency, µM (highest dose often 9.22 µM), actives largely listed as activators; actives 2.4% (n = 320,000); note: nearly all actives have a fitted effect of over 60% in size
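Luminescence from an NPC1 promoter-driven luciferase reporter in stably transfected Huh7 cells was measured after 24 h compound treatment at 37 °C, followed by 10 min ambient incubation with luciferase detection reagent.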
SMN2 splice up: qHTS Assay for Enhancers of SMN2 Splice Variant Expression; actives 2.8% (n = 210,000); HEK293 SMN2-luciferase splicing reporter, luminescence, 30-36 h; Potency, µM (series often up to 46.1 µM), hits mostly activators; AID 1458, 2008; note: nearly all actives have a fitted effect of over 55% in size
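HEK293 cells carry an SMN2 […]–luciferase reporter in which exon 7 inclusion puts luciferase in frame. Cells were plated 10-12 h before compound addition, then incubated 30-36 h at 37C. ONE-Glo luminescence was read; sodium butyrate at 4.5 mM final served as control.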
FLuc modulator: qHTS profiling assay for firefly luciferase inhibitor/activator using purifed enzyme and Km concentrations of substrates (counterscreen for miR-21 project); Luciferin 4-monooxygenase (Photinus pyralis), P08659; purified FLuc, Km substrates, luminescence inhibition; Potency, µM (series often up to 57.5 µM), actives largely listed as inhibitors; actives 6.9% (n = 360,000); AID 588342, 2011; note: nearly all actives have a fitted effect of over 55% in size
Target sequence (P08659 whole entry, looked up): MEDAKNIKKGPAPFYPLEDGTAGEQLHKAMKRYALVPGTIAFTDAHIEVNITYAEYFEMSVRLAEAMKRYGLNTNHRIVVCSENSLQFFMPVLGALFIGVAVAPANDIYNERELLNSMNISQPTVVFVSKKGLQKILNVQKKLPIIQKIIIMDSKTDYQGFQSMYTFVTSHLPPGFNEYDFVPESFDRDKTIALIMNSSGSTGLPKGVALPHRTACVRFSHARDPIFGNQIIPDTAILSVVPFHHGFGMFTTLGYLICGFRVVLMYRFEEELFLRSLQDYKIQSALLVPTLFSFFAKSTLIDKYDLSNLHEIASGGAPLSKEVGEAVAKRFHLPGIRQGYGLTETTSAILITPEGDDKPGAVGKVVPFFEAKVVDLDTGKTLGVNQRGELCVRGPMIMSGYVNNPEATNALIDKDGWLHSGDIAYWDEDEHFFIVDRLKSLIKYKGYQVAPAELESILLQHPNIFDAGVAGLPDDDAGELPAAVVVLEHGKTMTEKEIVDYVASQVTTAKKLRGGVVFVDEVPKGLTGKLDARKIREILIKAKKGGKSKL
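Purified P. pyralis luciferase, 10 nM final, with Km-level 10 uM D-luciferin and 10 uM ATP in 50 mM Tris acetate pH 7.5, 10 mM Mg acetate, 0.01% Tween-20, 0.05% BSA; 6-point qHTS titration about 60 µM downward; luminescence read.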
ELG1 DNA repair: qHTS screen for small molecules that inhibit ELG1-dependent DNA repair in human embryonic kidney (HEK293T) cells expressing luciferase-tagged ELG1; HEK293T ELG1-luciferase reporter, luminescence, 16 h; DNA damage induced by 5-fluorouridine; Potency, µM (doses to about 46.1 µM), hits mostly inhibitors; actives 2.3% (n = 330,000); note: nearly all actives have a fitted effect of over 55% in size
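In this reporter screen, reduction of luminescence relative to DMSO vehicle indicated activity. Compounds and 5-fluorouridine were added together to 2,000 cells per well, incubated for 16 hr at 37 °C, then developed with ONE-Glo.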
Rab9 promoter act: qHTS Assay for Rab9 Promoter Activators; Huh7 Rab9 promoter-luciferase reporter, luminescence, 24 h; Potency, µM (series often up to 9.22 µM), actives largely listed as activators; actives 2.8% (n = 320,000); AID 485297, 2010; note: nearly all actives have a fitted effect of over 60% in size
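Huh7 reporter line, Rab9 promoter upstream of luciferase. Compound exposure 24 h at 37 °C in reduced-serum medium with 10% FBS. Read-out: luminescence.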
ELG1 genotox: qHTS screen for small molecules that induce genotoxicity in human embryonic kidney (HEK293T) cells expressing luciferase-tagged ELG1; HEK293T ELG1-luciferase reporter, luminescence, 16 h; actives 1.3% (n = 330,000); AID 504466, 2011; Potency, µM (titrated, usually from 46 µM), actives largely listed as activators; note: nearly all actives have a fitted effect of over 60% in size
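Genotoxic stress is detected as increased luminescence from luciferase-tagged ELG1 in HEK293T cells, measured with ONE-Glo after a 16 hr treatment at 37 °C.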
Each line names hits and unclear results; the compound was inactive in the other large screens. Calls come from the whole dose curve; as a rule, active = well fitted curve in the direction sought with a large enough effect; inconclusive = small, poorly fitted or top-dose-only effect, or another doubt; inactive = no such curve, though single readings can be large; an effect the other way counts as inactive or inconclusive.

O=C(Cn1nnc(-c2ccc(NC(=O)c3ccccc3F)cc2)n1)NCc1ccc(F)cc1	none (no result: SMN2 splice up)
COc1ccc(C2=NOC(C(=O)N3CCCc4ccccc43)C2)cc1 (configuration not stated)	FLuc modulator 13µM
C=CCNc1ncnc2c1[nH]c1ccc(C)cc12	NPC1 prom act inconclusive, SMN2 splice up 2.82µM, FLuc modulator 4.26µM, ELG1 DNA repair inconclusive, Rab9 promoter act 2.51µM, ELG1 genotox 9.2µM
C1CCCNCC1	none (no result: NPC1 prom act, FLuc modulator, ELG1 DNA repair, Rab9 promoter act, ELG1 genotox)
CCOC(=O)CSc1nc2ccccc2c(=O)n1NC(=O)c1ccccc1	NPC1 prom act inconclusive, SMN2 splice up 16µM, FLuc modulator inconclusive, ELG1 DNA repair inconclusive, Rab9 promoter act 3.5µM, ELG1 genotox inconclusive
Cc1ccc2cc(NC(=O)CC(CC(=O)O)c3ccccc3)ccc2n1 (configuration not stated)	none (no result: SMN2 splice up)
Cc1[nH]n(C(N)=S)c(=O)c1N=Nc1cccc(C(F)(F)F)c1	NPC1 prom act 3.98µM, FLuc modulator 9.53µM, ELG1 DNA repair inconclusive (no result: SMN2 splice up)
O=C(Nc1ccc2c(c1)OCCO2)c1ccc(CN2CCOCC2)cc1	FLuc modulator 11µM, ELG1 DNA repair inconclusive, Rab9 promoter act 3.5µM
O=C(O)c1cccc(Cl)c1Cl	none (no result: NPC1 prom act, FLuc modulator, ELG1 DNA repair, Rab9 promoter act, ELG1 genotox)
O=C(c1csnn1)N1CCC2(CC1)CCN(C(c1ccccc1)c1ccccc1)CC2	none (no result: NPC1 prom act, FLuc modulator, ELG1 DNA repair, Rab9 promoter act, ELG1 genotox)
Cc1ccc([N+](=O)[O-])cc1S(=O)(=O)Nc1ccc(-c2ccc(N3CCCC3)nn2)cc1	FLuc modulator inconclusive, ELG1 DNA repair inconclusive (no result: SMN2 splice up)
O=C(Nc1csc([N+](=O)[O-])c1)Nc1ccccc1Cl	FLuc modulator 17µM (no result: SMN2 splice up)
Cc1noc(C)c1CSc1nc2ccccc2nc1NS(=O)(=O)c1ccc(Cl)cc1	FLuc modulator inconclusive, ELG1 DNA repair 13µM
CSc1ccccc1NC(=O)Nc1cccc(F)c1	FLuc modulator 21µM, Rab9 promoter act inconclusive (no result: SMN2 splice up)
Cc1nc2ccc(S(=O)(=O)NC(CC(C)C)C(=O)N3CCN(c4ccc(F)cc4)CC3)cc2s1 (configuration not stated)	none (no result: NPC1 prom act, ELG1 DNA repair, Rab9 promoter act, ELG1 genotox)
COc1ccccc1C1=NOC(CN2C(=O)c3ccccc3S2(=O)=O)C1 (configuration not stated)	NPC1 prom act 2.8µM, FLuc modulator 8.5µM, ELG1 DNA repair inconclusive, Rab9 promoter act 4µM, ELG1 genotox inconclusive (no result: SMN2 splice up)
CC(C)(C)C(=O)COC(=O)c1cccc(NC(=O)c2ccco2)c1	SMN2 splice up inconclusive, FLuc modulator inconclusive, ELG1 DNA repair inconclusive
CCc1ccc(C(=O)COC(=O)c2cccnc2Cl)cc1	FLuc modulator 0.43µM
O=C(Nc1ccc(NC(=O)c2cc3ccccc3o2)cc1)c1ccc2c(c1)OCCO2	ELG1 DNA repair inconclusive
Cc1ccc(-n2c(C)cc(/C=N/NC(=O)CC3(C)OCCO3)c2C)c(C)c1	FLuc modulator inconclusive
COC(=O)N1CCC2(CCCN(c3ncccn3)C2)CC1	none (no result: NPC1 prom act, FLuc modulator, ELG1 DNA repair, Rab9 promoter act, ELG1 genotox)
Cc1cccc(-c2nc3c4ccccc4n(CC(=O)Nc4cccc(F)c4)c(=O)n3n2)c1	FLuc modulator 24µM (no result: NPC1 prom act, SMN2 splice up, ELG1 DNA repair, Rab9 promoter act, ELG1 genotox)
CN(Cc1ccco1)S(=O)(=O)c1nnc(NC(=O)c2cccc(Cl)c2)s1	FLuc modulator 26.9µM (no result: SMN2 splice up)
O=C(Nc1cc2c(cc1Br)OCCO2)c1cccs1	NPC1 prom act 2.8µM, SMN2 splice up 22µM, FLuc modulator 11µM, ELG1 DNA repair inconclusive, Rab9 promoter act 2.5µM, ELG1 genotox 12µM
O=C(Nc1nccs1)c1cc2c(s1)CCCCC2	NPC1 prom act 1µM, FLuc modulator 0.085µM, ELG1 DNA repair inconclusive, Rab9 promoter act 0.79µM (no result: ELG1 genotox)
CCOc1cc(C(c2c(C)[nH]n(-c3ccccc3)c2=O)c2c(C)[nH]n(-c3ccccc3)c2=O)ccc1O	FLuc modulator 12µM (no result: NPC1 prom act, ELG1 DNA repair, Rab9 promoter act, ELG1 genotox)
C/C(=N\NC(=O)C1CC1)c1ccc(NC(=O)c2ccc(Br)o2)cc1	NPC1 prom act inconclusive, ELG1 DNA repair inconclusive, ELG1 genotox inconclusive
Cc1nc(C)c(-c2ccc(SCc3ccccc3F)nn2)s1	NPC1 prom act inconclusive, FLuc modulator 10.7µM, ELG1 DNA repair inconclusive, Rab9 promoter act inconclusive, ELG1 genotox inconclusive (no result: SMN2 splice up)
Cc1cccc(C(=O)NCC(=O)OCc2cc(=O)n3nc(C)sc3n2)c1	none (no result: NPC1 prom act, SMN2 splice up, ELG1 DNA repair, Rab9 promoter act, ELG1 genotox)
Cc1cccc(Cn2cc3c(=O)n(CC(=O)Nc4cccc(C)c4C)nc-3c3cc(F)ccc32)c1	none (no result: NPC1 prom act, SMN2 splice up, ELG1 DNA repair, Rab9 promoter act, ELG1 genotox)
CCC(=O)Nc1ccccc1C(=O)OCC(=O)c1ccccc1	NPC1 prom act 2.82µM, SMN2 splice up 15.8µM, FLuc modulator 21.3µM, ELG1 DNA repair inconclusive, Rab9 promoter act 3.55µM, ELG1 genotox inconclusive
O=C(Nc1ccc(NC(=O)c2ccco2)c(Cl)c1)c1ccc2c(c1)OCCO2	NPC1 prom act inconclusive, FLuc modulator 0.48µM, ELG1 DNA repair inconclusive, Rab9 promoter act 4µM (no result: SMN2 splice up)
O=C(c1ccc(C(=O)N2CCCc3ccccc32)s1)N1CCCc2ccccc21	none
COc1ccc(Nc2ncc(C(=O)N3CCN(c4ccc(F)cc4)CC3)c3ccccc23)cc1	ELG1 DNA repair 21µM
Cc1ccc(C)c(NC(=S)c2ccc3ccccc3n2)c1	NPC1 prom act inconclusive, SMN2 splice up 11µM, FLuc modulator 5.4µM, ELG1 DNA repair inconclusive, Rab9 promoter act 3.2µM, ELG1 genotox inconclusive
Cc1ccc2nc(SCC(=O)Nc3ncccn3)[nH]c2c1	ELG1 DNA repair inconclusive (no result: SMN2 splice up)
CCOC(=O)c1ccc(NC(=O)Nc2ccc3c(c2)OCCO3)cc1	FLuc modulator 19µM
CC(C)NCc1nnc(-c2ccc(Cl)cc2)o1	ELG1 DNA repair inconclusive (no result: SMN2 splice up)
COc1ccc2[nH]c3nc(SC(C)C)nnc3c2c1	NPC1 prom act 0.708µM, SMN2 splice up inconclusive, FLuc modulator 0.338µM, ELG1 DNA repair inconclusive, Rab9 promoter act 0.794µM

Screening results deposited in PubChem by National Center for Advancing Translational Sciences (NCATS).
